Measured values from PubChem BioAssay AID1159580 (chemical genetic matrix, 2015).
Several values for one entry are separate records, joined by “and”; a condition that tells them apart may be missing. Equal values may be shown once. Out of some 5,500 compounds screened, about 2,000 (36%) were called active. About 18% were inconclusive and are not listed. No stated cut-off is given here; in the data, active means normalized growth mostly below about 0.91 (no sharp cut-off); inconclusive means no clear call, values can overlap the other calls; inactive means mostly above about 0.92. The list shows a part of the results.

Assay: chemical genetic growth profiling, strain panel (AID 1159580);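 further: tested at 20 µM; growth read once vehicle control cultures reached saturation at 30 °C; 1 = growth at the plate median or of vehicle wells; lower values mean less growth of the strain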
Conditions: S. cerevisiae deletion strains, growth OD

Measured: normalized growth

COc1cc2c(cc1OC)C1(O)C(=O)c3ccc(O)c(C(=O)O)c3OC1CO2 (configuration not stated)
inactive: locus YAL021C, strain ccr4, hits give low values 1 | locus YAL026C, strain drs2, hits give low values 0.988 | locus YAL030W, strain snc1, hits give low values 1 | locus YBL061C, strain skt5, hits give low values 0.995 | locus YBR009C, strain hhf1, hits give low values 0.998 | locus YBR021W, strain FUR4, hits give low values 1.06 | locus YBR023C, strain chs3, hits give low values 1.01 | locus YBR171W, strain sec66, hits give low values 0.996 | locus YBR229C, strain ROT2, hits give low values 1.01 | locus YBR231C, strain swc5, hits give low values 1.01 | locus YBR279W, strain paf1, hits give low values 0.985 | locus YCL011C, strain gbp2, hits give low values 0.991 | locus YCL016C, strain dcc1, hits give low values 0.98 | locus YCL029C, strain bik1, hits give low values 0.985 | locus YCL069W, strain vba3, hits give low values 1 | locus YCR088W, strain abp1, hits give low values 0.996 | locus YDL005C, strain med2, hits give low values 1.01 | locus YDL035C, strain GPR1, hits give low values 1.05 | locus YDL040C, strain nat1, hits give low values 0.998 | locus YDL074C, strain BRE1, hits give low values 1.05 | locus YDL101C, strain DUN1, hits give low values 0.991 | locus YDL185W, strain tfp1, hits give low values 0.954 | locus YDL192W, strain arf1, hits give low values 1.02 | locus YDR001C, strain nth1, hits give low values 0.987 | locus YDR069C, strain doa4, hits give low values 0.991 | locus YDR101C, strain arx1, hits give low values 1.05 | locus YDR137W, strain rgp1, hits give low values 0.973 | locus YDR159W, strain sac3, hits give low values 1 | locus YDR162C, strain NBP2, hits give low values 0.993 | locus YDR195W, strain ref2 0.955 | locus YDR297W, strain sur2, hits give low values 1 | locus YDR318W, strain mcm21, hits give low values 0.986 | locus YDR334W, strain swr1, hits give low values 0.978 | locus YDR335W, strain msn5, hits give low values 1.01 | locus YDR388W, hits give low values 0.977 | locus YDR392W, strain spt3, hits give low values 0.974 | locus YDR502C, strain sam2, hits give low values 0.983 | locus YEL003W, strain gim4, hits give low values 0.998 | locus YEL037C, strain rad23, hits give low values 0.987 | locus YEL061C, strain CIN8 (second series), hits give low values 0.989 | locus YEL061C, strain CIN8, hits give low values 0.998 | locus YER015W, strain faa2, hits give low values 0.989 | locus YER016W, strain bim1, hits give low values 0.991 | locus YER110C, hits give low values 0.979 | locus YER111C, strain swi4, hits give low values 0.98 | locus YER155C, strain BEM2 (second series), hits give low values 0.994 | locus YER155C, strain BEM2, hits give low values 0.99 | locus YER167W, strain BCK2, hits give low values 1.04 | locus YFR010W, strain ubp6, hits give low values 1 | locus YGL078C, strain dbp3, hits give low values 0.981 | locus YGL086W, strain mad1, hits give low values 1.02 | locus YGL167C, strain pmr1, hits give low values 0.998 | locus YGL173C, strain kem1, hits give low values 0.994 | locus YGL227W, strain vid30, hits give low values 0.991 | locus YGL240W, strain doc1, hits give low values 1.01 | locus YGL248W, strain PDE1, hits give low values 1.02 | locus YGL253W, strain hxk2, hits give low values 0.999 | locus YGR078C, strain PAC10, hits give low values 0.991 | locus YGR135W, strain pre9, hits give low values 0.98 | locus YGR252W, strain gcn5, hits give low values 1.09 | locus YHR013C, strain ard1, hits give low values 0.972 | locus YHR027C, strain rpn1, hits give low values 0.991 | locus YHR030C, strain SLT2, hits give low values 0.99 | locus YHR079C, strain IRE1 (second series), hits give low values 0.99 | locus YHR079C, strain IRE1, hits give low values 0.983 | locus YHR094C, strain hxt1, hits give low values 0.982 | locus YHR129C, strain ARP1, hits give low values 1 | locus YHR142W, strain chs7, hits give low values 0.98 | locus YHR200W, strain rpn10, hits give low values 0.995 | locus YIL066C, strain RNR3, hits give low values 1.02 | locus YIL073C, strain SPO22, hits give low values 0.932 | locus YIL125W, strain kgd1, hits give low values 0.985 | locus YIR030C, strain dcg1, hits give low values 0.997 | locus YJL092W, strain hpr5, hits give low values 1.02 | locus YJL095W, strain BCK1 (second series), hits give low values 0.989 | locus YJL095W, strain BCK1, hits give low values 0.99 and 0.98 | locus YJL115W, strain asf1, hits give low values 0.986 | locus YJL129C, strain trk1, hits give low values 0.972 | locus YJL134W, strain LCB3, hits give low values 0.986 | locus YJL154C, strain vps35, hits give low values 0.995 | locus YJL164C, strain tpk1, hits give low values 0.998 | locus YJL166W, strain qcr8, hits give low values 0.997 | locus YJL168C, strain set2, hits give low values 0.989 | locus YJL187C, strain SWE1 (second series), hits give low values 0.989 | locus YJL187C, strain SWE1, hits give low values 0.999 | locus YJR043C, strain POL32, hits give low values 1.08 | locus YJR066W, strain TOR1, hits give low values 0.9
